Vaccinia Venus: inhibitors of vaccinia virus (Venus reporter) | Vaccinia virus Venus reporter expression, fluorescence | Potency, µM (titrated, usually from 36.5 µM), without a hit: top-dose activity change, negative = inhibition, usual class: inhibitors | 330,000 tested, 0.46% active | AID 720580; calls by dose curve; tested in A549 cells; further: potency means the concentration at half of the fitted maximal effect; nearly all actives have a fitted effect of over 30% in size
Vaccinia mCherry: vaccinia inhibition (mCherry reporter) | Potency, µM (highest dose often 36.5 µM), for the others: at the highest dose activity change, negative = inhibition, usual class: inhibitors | AID 720579 | Vaccinia virus mCherry reporter infection, fluorescence | 310,000 tested, 0.63% active; calls by dose curve; tested in A549 cells; further: potency means the concentration at half of the fitted maximal effect; nearly all actives have a fitted effect of over 35% in size
HCMV inh: human cytomegalovirus inhibition. HFF cells, HCMV-luciferase reporter, 72 h; stronger effect = lower value. activity change, negative = inhibition, % at 57.5 µM. 410,000 tested, 4.5% active. AID 1259415; in the data active means activity change below about -60%; inconclusive means no clear call, values can overlap the other calls; inactive means above about -39%
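Human foreskin fibroblasts infected with luciferase-reporter HCMV at MOI 1 PFU/cell, compounds at two doses. Luciferase measured 72 h post infection; normalized to buffer-only basal and Salinomycin (10uM) controls.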
HCV inh: HCV inhibition. Huh7.5.1 HCVcc-Cre infection, luciferase reporter, 44 h. 340,000 tested, 3.4% active. Potency, µM (titrated, usually from 41.8 µM), without a hit: at the top dose activity change, negative = inhibition, most hits filed as inhibitors; active means well fitted inhibition curve with a large enough effect; inconclusive means small, poorly fitted or top-dose-only effect, or another doubt; inactive means no such curve, though single readings can be large or run the other way; further: potency means the concentration at half of the fitted maximal effect
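Infectious HCVcc-Cre (~0.5 moi) was added to cells just after compound, with cells seeded 4 h earlier at 1,000 per well. Luciferase activity after 44 h culture reported infection; substrate was incubated 15 min at room temperature before reading.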
FMDV antiviral: foot and mouth disease virus antiviral activity; FMDV antiviral cell-based qHTS; Potency, µM (titrated, usually from 57.9 µM), for the others: at the highest dose activity change, negative = inhibition, usual class: inhibitors; 410,000 tested, 1.2% active; AID 1159524; calls by dose curve; tested in HEK293T cells; further: read-out not given here; potency means the concentration at half of the fitted maximal effect; nearly all actives have a fitted effect of over 45% in size
Active calls of the source: *; i = inactive; ? = inconclusive; · = no result given; + = active, no number; ! = not confirmed by another sample; [ ] = remark or other dose. A selection: hits, their analogues and other compounds. The true share with any hit is near 7.3%. On the % scale 0 is the no-effect control and ±100 the full control effect.

SMILES | Vaccinia Venus | Vaccinia mCherry | HCMV inh | HCV inh | FMDV antiviral
COc1ccc(-n2c(-c3ccc(Br)cc3)c[n+]3c2SC(C)C3)cc1 (configuration not stated) | -18% | -15% | -96* | -3% | ?
CCOC(=O)N1CCN(C(=O)c2cc(COc3ccc4ncccc4c3)on2)CC1 | -22% | -21% | -74* | 7.9µM* | ?
Cc1ccc(Cl)cc1N1CCN(C(=O)Cc2csc(Nc3nc(=S)[nH]c4ccccc34)n2)CC1 | -6% | -9% | ? | ? | -4%
CCOC(=O)COc1ccccc1/C=N/O | -3% | -14% | 13 | -6% | 2%
Cc1cccc(NC(=O)c2ccc3c(O)c(S(=O)(=O)c4ccccc4)c(=O)[nH]c3c2)c1C | -3% | -2% | -2 | · | -13%
COc1ccc(C(=O)NC(=S)NNC(=O)COc2ccccc2)cc1 | -15% | ? | -22 | -26% | 28µM*
Cc1nn(C)c(C)c1S(=O)(=O)N(CC(=O)N1CCN(c2ccccc2)CC1)c1ccc(C(C)C)cc1 | -15% | -15% | -1 | · | -23%
CCOC(=O)[C@]12Cc3c(cc(OC)c(OC)c3OC)[C@H]1N(C1CCCCC1)C(=O)c1ccccc12 | ? | ? | -102* | · | 8.9µM*
COc1cc(NC(=O)c2noc3c2CC(C(C)(C)C)CC3)cc(OC)c1OC (configuration not stated) | -9% | -22% | -35 | · | -11%
CCCNC(=O)N1[C@@H]2Cn3c(cccc3=O)[C@H]1[C@@H](C(=O)OC)[C@@H]2CO | · | · | 8 | · | ·
COc1ccc(/C=C/C(=O)c2ccc(O)cc2)cc1CN1CCOCC1 | ? | ? | ? | -4% | ?
CCCN1C(=O)c2[nH]nc(-c3ccccc3O)c2C1c1ccc(OCc2ccccc2)c(OC)c1 (configuration not stated) | -26% | ? | -84* | · | ?
Cc1nc(-c2ccc(NC(=O)/C=C\C(=O)O)cc2)cs1 | -7% | -18% | -81* | -1% | -11%
C[C@H](NC(=O)N1CCn2c1nc1ccccc12)C(=O)N1CCCCC1 | 0%[7.34 µM] | 5%[7.34 µM] | + | 10% | 11%
CN(C)c1ccc(C(=C2C=CC(=[N+](C)C)C=C2)c2ccc(N(C)C)cc2)cc1 | 10µM* | 235% | · | · | 18µM*
Cc1ccc(-n2nc3c(N4CCC(C(=O)NCCc5ccccc5)CC4)nnc(C)c3c2C)cc1 | 11µM* | 10µM* | -19 | · | ?
O=C(c1ccco1)N1CCN(C(c2cccs2)c2nnnn2C2CCCC2)CC1 (configuration not stated) | -14% | -15% | -101* | -7% | 18%
CCCCc1ccc(NC(=O)CSc2nc(=O)n(CCN(C)C)c3c2CCC3)cc1 | 14µM* | 28µM* | -38 | ? | 2%
O=C(CCc1nc2ccccc2c(=O)[nH]1)NCCN1C(=O)S/C(=C\c2ccc(OC(F)F)cc2)C1=O | -8% | -11% | -24 | ? | 0%
C(=NNc1ccc2ccccc2n1)c1ccccn1 | ? | 1.8µM* | -101* | · | 7.9µM*
COc1ccc(C2=Nn3c(nnc3-c3ccccc3OC)SC2)cc1OCC1CC1 | · | · | -84* | · | ?
C#CCN(Cc1ccccc1)S(=O)(=O)C=C | 1.6µM*! | ? | -5 | 10% | ?
O=C(Nc1ccc(F)c(F)c1)c1cnn2c1NC(=C1CC1)C=C2C(F)F | -17% | i | · | · | ·
COc1ccc(NC(=O)N(C)C[C@@H]2OCCCC[C@@H](C)Oc3ccc(NS(C)(=O)=O)cc3C(=O)N([C@H](C)CO)C[C@@H]2C)cc1 | · | · | -23 | · | ·
CCn1nc(C)cc1C(=O)NCC1CCC2(CCN(Cc3ccccc3F)CC2)O1 (configuration not stated) | -14% | -14% | · | · | 0%
SMILES | Vaccinia Venus | Vaccinia mCherry | HCMV inh | HCV inh | FMDV antiviral
CN(c1ccccc1)S(=O)(=O)c1cc(C(=O)N2CCN(c3ccccn3)CC2)ccc1Cl | -21% | · | -16 | ? | 13µM*
CCc1ccc(C(=O)Nn2c(C)nc3ccccc3c2=O)cc1 | · | · | 85 | 3% | 4%
Cc1ccc(Cl)cc1N1CCN(CC(=O)Nc2ccc(CN3CCCCC3)cc2)CC1 | -16% | -12%[1.46 µM] | -36 | 8.9µM* | ?
CSc1cccc(NC(=O)Nc2ccccc2)c1 | -22% | -12% | -12 | 4% | 32%
Cc1cc(C)n(Cc2ccc(NC(=O)c3nn(C)cc3[N+](=O)[O-])cc2)n1 | -20% | ? | -101* | ? | -28%
O=C(CN1CCC(Cc2ccccc2)CC1)NCCc1ccc(F)cc1 | -15% | -19% | 12 | -7% | -24%
CCc1nnc(NS(=O)(=O)c2ccc(NC(=O)c3ccccc3OC)cc2)s1 | · | · | + | -2% | 13%
C[C@H](C[C@H](O)[C@H]1OC1(C)C)C1=C2C[C@H](O)C3[C@@]4(C)CCC(=O)C(C)(C)C4CC[C@]3(C)[C@@]2(C)CC1 (some centres not stated) | ? | -7% | 21 | ? | ?
Cc1cnc(-n2ncc(C(=O)NCCc3cccnc3)c2C)nc1-c1cccs1 | -19% | ? | · | · | -5%
COc1cc(C2c3c(n[nH]c3C)C(=O)N2c2ccc(Br)cc2)ccc1O (configuration not stated) | -8% | -8% | 10 | ? | -4%
COc1ccc(CN2C(=O)C(n3ccc4ccccc43)c3cc(F)ccc32)cc1 (configuration not stated) | · | · | 14 | · | ·
O=C(CSc1nnc(-c2ccncc2)n1Cc1ccco1)Nc1nc(-c2ccccc2)cs1 | -30% | -10% | -5 | 10µM* | 18µM*
O=C(CN1CCOCC1)NNc1c2ccccc2nc2ccccc12 | -5% | ? | 21 | 8.9µM* | 18%
C/C=C/COC(=O)c1[nH]c2c(c1C)C(=O)CC(c1ccco1)C2 (configuration not stated) | ? | ? | -65* | ? | -5%
CN(C)c1ccnc(-c2ccccc2C(F)(F)F)n1 | -18% | -15% | · | · | -2%
Fc1ccc(-[n+]2nc(Nc3ccccc3)sc2-c2c(Cl)cccc2Cl)cc1 | ? | ? | ? | 10µM* | ?
CCN(CC)CCCNC(=O)c1cc(-c2ccc(O)cc2)on1 | 5% | i | 24 | -7% | -22%
O=C(O)c1cccnc1SCc1ccccc1 | · | · | 4 | 7% | 30%
COc1ccc(S(=O)(=O)Nc2ccc(N3CCOCC3)cc2)cc1 | · | · | 15 | 9% | -24%
O=C(c1cnccn1)N1CCC2(CC1)CN(Cc1cc(C(F)(F)F)cc(C(F)(F)F)c1)C2 | · | · | · | · | 0%
C/C=C/COC(=O)c1[nH]c2c(c1C)C(=O)CC(c1ccc(N(C)C)cc1)C2 (configuration not stated) | -20% | -27% | -15 | 5.6µM* | -21%
Cc1c(N=Cc2c(O)n(CCc3ccc(F)cc3)c(=O)[nH]c2=O)c(=O)n(-c2ccccc2)n1C | -2% | ? | -71* | 11% | ·
O=C(c1ccc2ncsc2c1)N1CCN(c2nc3ccccc3s2)CC1 | -21% | ? | -74* | 5.6µM* | ?
CC(C)(C)NC(=O)c1cccc(NC(=O)c2ccc(NC(=O)c3ccco3)cc2)c1 | -9% | -4% | -33 | 2.5µM* | ·
O=C(NC(=S)Nc1cccc(NC(=S)NC(=O)c2ccco2)n1)c1ccco1 | -13% | -14% | -116* | ? | 51%
Cc1ccc2onc(CNC(=O)N3CCN(c4cccc(C)c4C)CC3)c2c1 | -22% | -17% | -4 | · | -18%
Cc1onc(-c2c(Cl)cccc2Cl)c1-c1nnc(-c2ccc(Cl)cc2)o1 | -13% | -5% | -12 | 18µM* | ?
